In PMC7862700, “An all-to-all approach to the identification of sequence-specific readers for epigenetic DNA modifications on cytosine” one finds binding signal data, which are given here for one sequence.

Holding throughout (experiment): DAPPL (digital affinity profiling via proximity ligation, sequencing); 10 mM Tris-HCl pH 7.5, 50 mM NaCl, 1 mM DTT, 4% glycerol, room temperature, 30 min; GST-TFs on glutathione beads, 16-mer random dsDNA library, 0.1% formaldehyde crosslink after washing; high values mean tight binding
Experiment [1] has as its target T1, FLI1 (Homo sapiens, UniProt Q01543 1-452).
T1 sequence: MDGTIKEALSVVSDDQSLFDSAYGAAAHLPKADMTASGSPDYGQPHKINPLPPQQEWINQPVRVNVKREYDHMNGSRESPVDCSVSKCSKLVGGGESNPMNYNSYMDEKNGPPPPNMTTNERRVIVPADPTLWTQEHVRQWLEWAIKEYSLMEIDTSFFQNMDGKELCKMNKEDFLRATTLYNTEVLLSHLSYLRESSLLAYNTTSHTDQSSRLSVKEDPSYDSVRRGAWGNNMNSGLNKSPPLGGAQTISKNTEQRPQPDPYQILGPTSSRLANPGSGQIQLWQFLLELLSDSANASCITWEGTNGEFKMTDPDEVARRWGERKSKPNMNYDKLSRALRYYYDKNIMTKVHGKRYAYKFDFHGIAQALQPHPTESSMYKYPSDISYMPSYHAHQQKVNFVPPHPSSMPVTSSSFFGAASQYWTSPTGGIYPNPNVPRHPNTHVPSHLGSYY
The settings on record: protein: recombinant; tags: N-terminal GST; dsDNA, one strand shown. The method in brief:
(§1)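 Sequencing on an Illumina NextSeq500 followed washing, crosslinking with 0.1% formaldehyde, proximity ligation (BsaI/T4 ligase, 1 h, 37 °C) and PCR amplification of pools that had been incubated for 30 min at room temperature with 200 nmole of a random double-stranded 16-mer DNA library in Tris/NaCl/DTT/glycerol buffer. Each pool held DNA-barcoded human transcription factors, expressed in yeast as GST fusions and captured on glutathione beads, plus a tag-only sample. Binding signal is a hexamer's read frequency for a factor divided by its frequency in the tag-only sample.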

Experiment [2] concerns the target T2, ELK1 (Homo sapiens, UniProt P19419 1-428).
T2 sequence: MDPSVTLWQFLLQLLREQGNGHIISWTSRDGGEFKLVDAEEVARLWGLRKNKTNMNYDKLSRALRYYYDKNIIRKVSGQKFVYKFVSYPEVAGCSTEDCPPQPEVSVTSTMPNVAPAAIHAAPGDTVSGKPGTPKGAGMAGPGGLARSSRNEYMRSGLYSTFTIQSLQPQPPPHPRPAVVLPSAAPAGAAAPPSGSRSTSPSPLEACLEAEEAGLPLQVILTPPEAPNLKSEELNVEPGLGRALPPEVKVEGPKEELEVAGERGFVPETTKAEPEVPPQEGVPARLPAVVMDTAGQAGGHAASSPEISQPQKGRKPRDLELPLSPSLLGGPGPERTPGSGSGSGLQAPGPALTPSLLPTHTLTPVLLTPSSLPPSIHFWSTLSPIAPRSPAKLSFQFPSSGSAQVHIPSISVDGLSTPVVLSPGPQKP
The settings on record: protein: recombinant; tags: N-terminal GST; dsDNA, one strand shown. Put shortly:
as §1

The target in experiment [3] is T3, GABPA (Homo sapiens, UniProt Q06546 1-454).
T3 sequence: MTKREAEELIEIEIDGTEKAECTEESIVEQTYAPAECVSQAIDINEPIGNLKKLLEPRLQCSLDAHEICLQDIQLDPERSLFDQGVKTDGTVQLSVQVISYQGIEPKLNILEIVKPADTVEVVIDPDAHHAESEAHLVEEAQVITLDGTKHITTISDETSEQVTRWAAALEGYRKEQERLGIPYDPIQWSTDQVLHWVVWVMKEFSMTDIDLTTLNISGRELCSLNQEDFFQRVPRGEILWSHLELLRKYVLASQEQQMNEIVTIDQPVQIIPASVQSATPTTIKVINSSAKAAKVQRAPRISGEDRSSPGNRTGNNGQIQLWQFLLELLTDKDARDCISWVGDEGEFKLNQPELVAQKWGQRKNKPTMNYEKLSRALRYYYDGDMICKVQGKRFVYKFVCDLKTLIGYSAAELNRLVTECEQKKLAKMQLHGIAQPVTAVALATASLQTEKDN
The conditions noted are these: protein: recombinant; tags: N-terminal GST; dsDNA, one strand shown. Put shortly:
as §1

The target of experiment [4] is T4, ERG (Homo sapiens, UniProt P11308 1-479).
T4 sequence: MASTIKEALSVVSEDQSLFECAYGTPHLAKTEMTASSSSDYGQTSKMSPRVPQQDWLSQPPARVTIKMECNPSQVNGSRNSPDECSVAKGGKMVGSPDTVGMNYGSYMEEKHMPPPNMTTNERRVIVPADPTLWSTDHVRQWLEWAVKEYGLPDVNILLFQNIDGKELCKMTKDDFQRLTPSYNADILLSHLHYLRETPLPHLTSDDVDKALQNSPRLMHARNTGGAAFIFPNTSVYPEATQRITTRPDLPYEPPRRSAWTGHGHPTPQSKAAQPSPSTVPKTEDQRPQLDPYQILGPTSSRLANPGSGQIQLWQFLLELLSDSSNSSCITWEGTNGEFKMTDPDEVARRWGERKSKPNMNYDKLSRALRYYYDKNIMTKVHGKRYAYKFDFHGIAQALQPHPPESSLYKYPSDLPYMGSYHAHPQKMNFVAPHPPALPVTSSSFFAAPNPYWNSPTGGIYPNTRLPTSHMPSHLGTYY
The settings on record: protein: recombinant; tags: N-terminal GST; dsDNA, one strand shown. The method in brief:
as §1

The target of experiment [5] is ELF1 (Homo sapiens, UniProt P32519 1-619). The conditions noted are these: protein: recombinant; tags: N-terminal GST; dsDNA, one strand shown. The method in brief:
as §1

The target of experiment [6] is T5, EHF (Homo sapiens, UniProt Q9NZC4 1-300).
T5 sequence: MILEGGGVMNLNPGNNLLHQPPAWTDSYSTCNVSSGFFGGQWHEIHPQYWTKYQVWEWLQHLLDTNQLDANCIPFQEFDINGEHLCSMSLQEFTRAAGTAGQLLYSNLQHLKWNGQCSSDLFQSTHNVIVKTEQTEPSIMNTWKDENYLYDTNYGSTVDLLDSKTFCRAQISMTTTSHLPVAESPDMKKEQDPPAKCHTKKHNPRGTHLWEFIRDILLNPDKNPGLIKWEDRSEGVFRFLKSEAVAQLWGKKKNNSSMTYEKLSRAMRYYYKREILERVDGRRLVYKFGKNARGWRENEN
The conditions noted are these: protein: recombinant; tags: N-terminal GST; dsDNA, one strand shown. Put shortly: as §1

Experiment [7] deals with SPI1 (Homo sapiens, UniProt P17947 1-270). The settings on record: protein: recombinant; tags: N-terminal GST; dsDNA, one strand shown. Put shortly: as §1
The target of experiment [8] is SPIB (Homo sapiens, UniProt Q01892 1-262). The conditions noted are these: protein: recombinant; tags: N-terminal GST; dsDNA, one strand shown. The method in brief:
as §1

Experiment [9] deals with T6, ELK3 (Homo sapiens, UniProt P41970 1-407).
T6 sequence: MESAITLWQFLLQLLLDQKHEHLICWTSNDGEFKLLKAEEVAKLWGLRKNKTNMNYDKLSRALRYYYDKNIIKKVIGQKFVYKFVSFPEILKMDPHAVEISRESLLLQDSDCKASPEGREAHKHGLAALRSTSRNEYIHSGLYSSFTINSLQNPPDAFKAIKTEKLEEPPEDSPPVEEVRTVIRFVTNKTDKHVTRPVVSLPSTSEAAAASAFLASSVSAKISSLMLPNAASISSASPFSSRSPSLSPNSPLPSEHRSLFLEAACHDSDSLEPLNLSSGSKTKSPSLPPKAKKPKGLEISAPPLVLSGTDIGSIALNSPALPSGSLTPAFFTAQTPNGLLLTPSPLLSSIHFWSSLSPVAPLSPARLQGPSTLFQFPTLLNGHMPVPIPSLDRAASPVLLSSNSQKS
The settings on record: protein: recombinant; tags: N-terminal GST; dsDNA, one strand shown. Put shortly: as §1

The target in experiment [10] is T7, FEV (Homo sapiens, UniProt Q99581 1-238).
T7 sequence: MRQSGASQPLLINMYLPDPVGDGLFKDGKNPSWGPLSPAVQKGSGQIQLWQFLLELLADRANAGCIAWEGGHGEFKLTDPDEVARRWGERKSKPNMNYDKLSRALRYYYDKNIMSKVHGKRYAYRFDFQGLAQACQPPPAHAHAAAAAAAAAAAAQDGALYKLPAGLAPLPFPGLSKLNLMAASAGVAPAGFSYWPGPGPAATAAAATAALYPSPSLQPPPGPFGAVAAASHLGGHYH
The settings on record: protein: recombinant; tags: N-terminal GST; dsDNA, one strand shown. Put shortly:
as §1

Experiment [11] deals with ETV5 (Homo sapiens, UniProt P41161 1-510). The conditions noted are these: protein: recombinant; tags: N-terminal GST; dsDNA, one strand shown. Put shortly:
as §1

Experiment [12] deals with HSF1 (Homo sapiens, UniProt Q00613 1-529). The conditions noted are these: protein: recombinant; tags: N-terminal GST; chain copies: 3; dsDNA, one strand shown. The method in brief:
as §1

For experiment [13], the target named is T8, SPIC (Homo sapiens, UniProt Q8N5J4 1-248).
T8 sequence: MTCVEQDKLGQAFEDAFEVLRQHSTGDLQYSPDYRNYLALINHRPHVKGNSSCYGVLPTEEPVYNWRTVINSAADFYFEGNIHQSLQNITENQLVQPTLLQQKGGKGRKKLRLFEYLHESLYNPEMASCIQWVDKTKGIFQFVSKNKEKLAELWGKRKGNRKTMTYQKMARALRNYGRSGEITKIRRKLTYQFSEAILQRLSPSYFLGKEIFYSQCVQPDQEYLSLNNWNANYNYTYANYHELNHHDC
The settings on record: protein: recombinant; tags: N-terminal GST; dsDNA, one strand shown. The method in brief:
as §1

The target in experiment [14] is ELF4 (Homo sapiens, UniProt Q99607 1-663). The settings on record: protein: recombinant; tags: N-terminal GST; dsDNA, one strand shown. The method in brief: as §1
ELF4, sequence (Q99607 whole entry): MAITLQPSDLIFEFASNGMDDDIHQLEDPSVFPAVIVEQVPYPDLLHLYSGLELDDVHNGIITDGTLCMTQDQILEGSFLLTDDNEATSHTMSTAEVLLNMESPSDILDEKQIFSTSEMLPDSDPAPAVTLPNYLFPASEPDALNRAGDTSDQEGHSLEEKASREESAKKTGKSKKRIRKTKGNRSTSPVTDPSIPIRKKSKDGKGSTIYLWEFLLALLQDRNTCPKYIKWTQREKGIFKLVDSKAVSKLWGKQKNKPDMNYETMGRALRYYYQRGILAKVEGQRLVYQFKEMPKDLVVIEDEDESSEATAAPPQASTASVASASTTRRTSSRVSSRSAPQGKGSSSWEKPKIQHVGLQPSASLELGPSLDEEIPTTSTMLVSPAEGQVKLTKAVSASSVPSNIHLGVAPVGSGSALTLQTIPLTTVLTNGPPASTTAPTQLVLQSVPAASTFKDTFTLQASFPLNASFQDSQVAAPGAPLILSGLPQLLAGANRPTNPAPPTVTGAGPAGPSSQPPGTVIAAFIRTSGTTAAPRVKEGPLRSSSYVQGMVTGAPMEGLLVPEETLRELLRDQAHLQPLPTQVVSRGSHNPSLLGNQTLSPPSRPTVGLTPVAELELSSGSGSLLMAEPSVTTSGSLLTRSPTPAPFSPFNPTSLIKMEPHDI
For experiment [15], the target named is T9, ELK4 (Homo sapiens, UniProt P28324-2 1-405).
T9 sequence: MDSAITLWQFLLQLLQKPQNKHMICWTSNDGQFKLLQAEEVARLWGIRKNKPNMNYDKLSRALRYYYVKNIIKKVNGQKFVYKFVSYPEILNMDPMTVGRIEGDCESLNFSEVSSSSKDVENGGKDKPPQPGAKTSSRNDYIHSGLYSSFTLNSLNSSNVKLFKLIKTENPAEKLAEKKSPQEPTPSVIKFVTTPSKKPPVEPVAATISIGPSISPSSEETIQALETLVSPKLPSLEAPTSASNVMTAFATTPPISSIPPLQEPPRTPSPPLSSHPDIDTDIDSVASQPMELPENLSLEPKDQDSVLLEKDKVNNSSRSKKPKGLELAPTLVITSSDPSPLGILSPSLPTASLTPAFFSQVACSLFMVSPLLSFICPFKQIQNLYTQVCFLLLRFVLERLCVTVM
The conditions noted are these: protein: recombinant; tags: N-terminal GST; dsDNA, one strand shown. Put shortly:
as §1

Experiment [16] addresses T10, ETV2 (Homo sapiens, UniProt O00321 1-342).
T10 sequence: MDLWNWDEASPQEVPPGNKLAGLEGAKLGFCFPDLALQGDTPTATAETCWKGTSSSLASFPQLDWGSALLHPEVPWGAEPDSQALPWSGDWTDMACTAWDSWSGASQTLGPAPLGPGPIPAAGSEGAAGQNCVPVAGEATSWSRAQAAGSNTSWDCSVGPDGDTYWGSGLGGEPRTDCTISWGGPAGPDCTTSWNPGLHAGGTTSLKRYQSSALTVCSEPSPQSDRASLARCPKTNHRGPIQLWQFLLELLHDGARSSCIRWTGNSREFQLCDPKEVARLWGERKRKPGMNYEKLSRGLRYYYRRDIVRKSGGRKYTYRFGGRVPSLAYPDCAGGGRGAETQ
The conditions noted are these: protein: recombinant; tags: N-terminal GST; dsDNA, one strand shown. The method in brief:
as §1

The target in experiment [17] is T11, ELF3 (Homo sapiens, UniProt P78545 1-371).
T11 sequence: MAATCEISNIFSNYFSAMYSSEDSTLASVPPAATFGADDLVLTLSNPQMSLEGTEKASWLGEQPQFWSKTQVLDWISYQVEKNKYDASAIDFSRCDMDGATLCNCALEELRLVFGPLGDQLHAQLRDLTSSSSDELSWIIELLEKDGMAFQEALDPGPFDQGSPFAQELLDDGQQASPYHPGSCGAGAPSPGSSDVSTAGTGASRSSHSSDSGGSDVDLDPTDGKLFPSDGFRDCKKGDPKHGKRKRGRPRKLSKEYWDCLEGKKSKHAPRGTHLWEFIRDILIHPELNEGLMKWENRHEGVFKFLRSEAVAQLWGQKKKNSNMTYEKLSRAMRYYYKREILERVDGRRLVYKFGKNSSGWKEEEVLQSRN
The settings on record: protein: recombinant; tags: N-terminal GST; dsDNA, one strand shown. Put shortly:
as §1

In experiment [18] the target is ETV1 (Homo sapiens, UniProt P50549 1-477). The settings on record: protein: recombinant; tags: N-terminal GST; dsDNA, one strand shown. Put shortly: as §1
ETV1, sequence (P50549 whole entry): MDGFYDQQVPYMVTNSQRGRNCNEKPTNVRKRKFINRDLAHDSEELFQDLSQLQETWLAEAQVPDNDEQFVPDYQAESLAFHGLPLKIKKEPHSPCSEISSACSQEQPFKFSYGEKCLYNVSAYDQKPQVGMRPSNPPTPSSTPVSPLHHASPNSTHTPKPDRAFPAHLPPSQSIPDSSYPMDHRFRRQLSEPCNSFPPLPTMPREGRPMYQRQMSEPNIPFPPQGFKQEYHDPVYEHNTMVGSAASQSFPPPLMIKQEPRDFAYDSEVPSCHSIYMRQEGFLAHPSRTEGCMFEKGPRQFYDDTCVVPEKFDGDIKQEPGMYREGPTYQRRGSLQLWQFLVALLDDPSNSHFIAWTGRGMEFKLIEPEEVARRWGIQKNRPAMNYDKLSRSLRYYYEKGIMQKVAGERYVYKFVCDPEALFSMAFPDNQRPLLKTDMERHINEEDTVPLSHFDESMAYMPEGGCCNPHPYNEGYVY

HSF1, sequence (Q00613 whole entry): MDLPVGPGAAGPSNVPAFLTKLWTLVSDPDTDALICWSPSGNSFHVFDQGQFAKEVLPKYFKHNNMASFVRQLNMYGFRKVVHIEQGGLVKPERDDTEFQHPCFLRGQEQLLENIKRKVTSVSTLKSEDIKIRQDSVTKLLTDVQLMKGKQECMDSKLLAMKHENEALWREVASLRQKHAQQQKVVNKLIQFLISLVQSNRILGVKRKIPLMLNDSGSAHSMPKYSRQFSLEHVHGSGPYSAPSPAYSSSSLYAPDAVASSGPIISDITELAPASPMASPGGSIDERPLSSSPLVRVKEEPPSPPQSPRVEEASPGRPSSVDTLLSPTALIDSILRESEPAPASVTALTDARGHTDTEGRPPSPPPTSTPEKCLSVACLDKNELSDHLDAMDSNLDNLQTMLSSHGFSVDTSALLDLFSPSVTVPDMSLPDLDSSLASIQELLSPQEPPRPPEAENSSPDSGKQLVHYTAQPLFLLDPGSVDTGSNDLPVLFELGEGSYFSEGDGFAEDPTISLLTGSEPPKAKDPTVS
SPIB, sequence (Q01892 whole entry): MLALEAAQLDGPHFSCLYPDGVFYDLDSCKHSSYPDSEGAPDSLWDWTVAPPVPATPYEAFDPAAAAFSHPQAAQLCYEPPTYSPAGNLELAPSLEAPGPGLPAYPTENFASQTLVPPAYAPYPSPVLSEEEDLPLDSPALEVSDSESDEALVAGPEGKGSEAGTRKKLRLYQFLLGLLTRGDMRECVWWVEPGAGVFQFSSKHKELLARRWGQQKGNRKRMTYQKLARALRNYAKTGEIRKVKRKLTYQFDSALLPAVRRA
ELF1, sequence (P32519 whole entry): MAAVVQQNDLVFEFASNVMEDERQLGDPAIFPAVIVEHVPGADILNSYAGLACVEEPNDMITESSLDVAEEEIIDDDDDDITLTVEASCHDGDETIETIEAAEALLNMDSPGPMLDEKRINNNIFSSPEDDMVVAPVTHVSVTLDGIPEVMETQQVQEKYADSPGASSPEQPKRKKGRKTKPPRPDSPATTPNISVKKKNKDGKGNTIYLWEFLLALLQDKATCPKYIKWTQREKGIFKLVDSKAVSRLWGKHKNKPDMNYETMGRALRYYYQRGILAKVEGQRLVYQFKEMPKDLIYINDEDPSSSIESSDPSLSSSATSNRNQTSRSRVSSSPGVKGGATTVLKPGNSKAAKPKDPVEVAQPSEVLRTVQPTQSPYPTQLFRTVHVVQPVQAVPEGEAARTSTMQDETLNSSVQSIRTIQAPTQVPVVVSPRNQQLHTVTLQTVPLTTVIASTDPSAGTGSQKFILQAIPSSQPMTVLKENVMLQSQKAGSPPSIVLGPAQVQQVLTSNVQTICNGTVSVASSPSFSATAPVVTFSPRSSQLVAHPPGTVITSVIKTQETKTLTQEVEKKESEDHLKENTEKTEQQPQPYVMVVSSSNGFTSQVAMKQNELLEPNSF
ETV5, sequence (P41161 whole entry): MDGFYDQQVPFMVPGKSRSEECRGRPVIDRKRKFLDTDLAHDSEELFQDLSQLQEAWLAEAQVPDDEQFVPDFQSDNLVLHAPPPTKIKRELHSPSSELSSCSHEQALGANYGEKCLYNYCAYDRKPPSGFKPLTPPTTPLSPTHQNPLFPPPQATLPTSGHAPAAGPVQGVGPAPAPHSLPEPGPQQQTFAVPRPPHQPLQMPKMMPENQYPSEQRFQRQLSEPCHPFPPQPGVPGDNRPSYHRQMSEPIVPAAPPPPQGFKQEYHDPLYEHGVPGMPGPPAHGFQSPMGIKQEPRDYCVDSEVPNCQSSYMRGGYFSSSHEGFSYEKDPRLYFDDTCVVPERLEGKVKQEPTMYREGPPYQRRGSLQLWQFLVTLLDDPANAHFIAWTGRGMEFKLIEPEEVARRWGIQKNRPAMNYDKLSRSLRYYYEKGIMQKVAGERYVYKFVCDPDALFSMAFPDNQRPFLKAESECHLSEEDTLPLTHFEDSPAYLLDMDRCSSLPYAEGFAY

Regarding CTGCCA, the binding signal in experiment [1] was 1.18 fold enrichment (6-mer frequency, TF over GST control); in [2], 1.17 fold enrichment (6-mer frequency, TF over GST control); in experiment [3], 1.24 fold enrichment (6-mer frequency, TF over GST control); in experiment [4], 1.23 fold enrichment (6-mer frequency, TF over GST control); in experiment [5], 1.23 fold enrichment (6-mer frequency, TF over GST control); in [6], 1.18 fold enrichment (6-mer frequency, TF over GST control). Also, the binding signal in [7] is 1.24 fold enrichment (6-mer frequency, TF over GST control); in experiment [8], 1.28 fold enrichment (6-mer frequency, TF over GST control); in experiment [9] it was 1.08 fold enrichment (6-mer frequency, TF over GST control); in [10], 1.24 fold enrichment (6-mer frequency, TF over GST control); in [11], 1.15 fold enrichment (6-mer frequency, TF over GST control); in experiment [12], 1 fold enrichment (6-mer frequency, TF over GST control). In addition, the binding signal was 1.18 fold enrichment (6-mer frequency, TF over GST control) in experiment [13]; 1.25 fold enrichment (6-mer frequency, TF over GST control) in experiment [14]; 1.33 fold enrichment (6-mer frequency, TF over GST control) in experiment [15]; 1.03 fold enrichment (6-mer frequency, TF over GST control) in experiment [16]; 1.22 fold enrichment (6-mer frequency, TF over GST control) in experiment [17]; 1.17 fold enrichment (6-mer frequency, TF over GST control) in experiment [18].
